Entries with a potency or affinity are not part of this list.
Assays:
Staphylococcus aureus = details: Concentration 20 uM; ASSAY_TEST Inhibition of Bacterial Growth; detection method Absorption (OD600); MEDIA CAMHB; plate type 384well; NBS; CORNING #3640; time 18 hr
Escherichia coli = details: Concentration 20 uM; ASSAY_TEST Inhibition of Bacterial Growth; detection method Absorption (OD600); MEDIA CAMHB; plate type 384well; NBS; CORNING #3640; time 18 hr

| Structure (SMILES) | Inhibition (Staphylococcus aureus) [%] | Inhibition (Escherichia coli) [%] |
| --- | --- | --- |
| CC[C@]1(O)CC[C@H]2[C@@H]3CCC4=CCCC[C@@H]4[C@H]3CC[C@@]21C [ETHYLESTRENOL] | -6.51 | 3.02 |
| CCC1(c2ccc(N)cc2)CCC(=O)NC1=O (configuration not stated) [AMINOGLUTETHIMIDE] | -4.21 | 2.02 |
| C=C(C)[C@@H]1[C@H]2OC(=O)[C@@H]1[C@]1(O)C[C@H]3O[C@]34C(=O)O[C@H]2[C@]14C.CC(C)(O)[C@@H]1[C@H]2OC(=O)[C@@H]1[C@]1(O)C[C@H]3O[C@]34C(=O)O[C@H]2[C@]14C | 10.5 | 5.19 |
| CCOC(=O)c1ncn2c1CN(C)C(=O)c1cc(F)ccc1-2 [FLUMAZENIL] | -0.36 | -2.76 |
| C[C@H](CCC(=O)O)[C@H]1CC[C@H]2[C@@H]3[C@@H](O)C[C@@H]4C[C@H](O)CC[C@]4(C)[C@H]3CC[C@]12C [URSODIOL] | 5.15 | 2.26 |
| Cc1nnc2n1-c1ccc(Cl)cc1C(c1ccccc1)=NC2 [ALPRAZOLAM] | 16.72 | 0.08 |

Reference: ChEMBL document CHEMBL4513141, “CO-ADD screening of NIH (USA) - Clinical Collection” (2021)
